This is a sample that favours compounds with a hit; in the whole collection about 6.9% have one here.
VDR inh: inhibitors of human vitamin D receptor; Potency, µM, for the others: max response, negative = inhibition, most hits filed as inhibitors; P11473; VDR-SRC2-3 peptide fluorescence polarization, 2 h; AID 504847; actives 0.93% (n = 400,000); note: % is set by controls: 0 for no effect and ±100 for the full control effect
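Measured by FP: displacement of SRC2-3 coactivator peptide from VDR by library compounds, following a two-hour ambient incubation.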
PLK1 PBD block: PLK1 (human) polo-box domain binding inhibition. P53350. Plk1 PBD binding of FITC phosphopeptide, fluorescence polarization. Potency, µM, inactives show max response, negative = inhibition, usual class: inhibitors. actives 2.8% (n = 360,000). AID 720504; note: series mostly up to about 57 µM; % is set by controls: 0 for no effect and ±100 for the full control effect; nearly all actives have a fitted effect of over 65% in size
L3MBTL1 inh: blocks human L3MBTL1; Q9Y468; AlphaScreen L3MBTL1–H3K9me1 peptide binding; Potency, µM (doses to about 57.1 µM), inactives show top-dose activity, negative = inhibition, hits mostly inhibitors; actives 0.66% (n = 230,000); AID 485360; note: % is set by controls: 0 for no effect and ±100 for the full control effect; nearly all actives have a fitted effect of over 60% in size
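Displacement of a biotinylated histone H3(1-15) peptide monomethylated at Lys9 (75 nM) from L3MBTL1 (50 nM) was measured by AlphaScreen after a 30 min room-temperature compound incubation; cefsulodin titration served as intraplate control.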
BAZ2B inh: blocks human BAZ2B. Q9UIF8. AlphaScreen BAZ2B-H3K14Ac peptide displacement. Potency, µM (highest dose often 114 µM), for the others: at the highest dose activity change, negative = inhibition, hits mostly inhibitors. actives 4.4% (n = 360,000). AID 504333; note: % is set by controls: 0 for no effect and ±100 for the full control effect; nearly all actives have a fitted effect of over 60% in size
Target sequence (Q9UIF8 whole entry, looked up): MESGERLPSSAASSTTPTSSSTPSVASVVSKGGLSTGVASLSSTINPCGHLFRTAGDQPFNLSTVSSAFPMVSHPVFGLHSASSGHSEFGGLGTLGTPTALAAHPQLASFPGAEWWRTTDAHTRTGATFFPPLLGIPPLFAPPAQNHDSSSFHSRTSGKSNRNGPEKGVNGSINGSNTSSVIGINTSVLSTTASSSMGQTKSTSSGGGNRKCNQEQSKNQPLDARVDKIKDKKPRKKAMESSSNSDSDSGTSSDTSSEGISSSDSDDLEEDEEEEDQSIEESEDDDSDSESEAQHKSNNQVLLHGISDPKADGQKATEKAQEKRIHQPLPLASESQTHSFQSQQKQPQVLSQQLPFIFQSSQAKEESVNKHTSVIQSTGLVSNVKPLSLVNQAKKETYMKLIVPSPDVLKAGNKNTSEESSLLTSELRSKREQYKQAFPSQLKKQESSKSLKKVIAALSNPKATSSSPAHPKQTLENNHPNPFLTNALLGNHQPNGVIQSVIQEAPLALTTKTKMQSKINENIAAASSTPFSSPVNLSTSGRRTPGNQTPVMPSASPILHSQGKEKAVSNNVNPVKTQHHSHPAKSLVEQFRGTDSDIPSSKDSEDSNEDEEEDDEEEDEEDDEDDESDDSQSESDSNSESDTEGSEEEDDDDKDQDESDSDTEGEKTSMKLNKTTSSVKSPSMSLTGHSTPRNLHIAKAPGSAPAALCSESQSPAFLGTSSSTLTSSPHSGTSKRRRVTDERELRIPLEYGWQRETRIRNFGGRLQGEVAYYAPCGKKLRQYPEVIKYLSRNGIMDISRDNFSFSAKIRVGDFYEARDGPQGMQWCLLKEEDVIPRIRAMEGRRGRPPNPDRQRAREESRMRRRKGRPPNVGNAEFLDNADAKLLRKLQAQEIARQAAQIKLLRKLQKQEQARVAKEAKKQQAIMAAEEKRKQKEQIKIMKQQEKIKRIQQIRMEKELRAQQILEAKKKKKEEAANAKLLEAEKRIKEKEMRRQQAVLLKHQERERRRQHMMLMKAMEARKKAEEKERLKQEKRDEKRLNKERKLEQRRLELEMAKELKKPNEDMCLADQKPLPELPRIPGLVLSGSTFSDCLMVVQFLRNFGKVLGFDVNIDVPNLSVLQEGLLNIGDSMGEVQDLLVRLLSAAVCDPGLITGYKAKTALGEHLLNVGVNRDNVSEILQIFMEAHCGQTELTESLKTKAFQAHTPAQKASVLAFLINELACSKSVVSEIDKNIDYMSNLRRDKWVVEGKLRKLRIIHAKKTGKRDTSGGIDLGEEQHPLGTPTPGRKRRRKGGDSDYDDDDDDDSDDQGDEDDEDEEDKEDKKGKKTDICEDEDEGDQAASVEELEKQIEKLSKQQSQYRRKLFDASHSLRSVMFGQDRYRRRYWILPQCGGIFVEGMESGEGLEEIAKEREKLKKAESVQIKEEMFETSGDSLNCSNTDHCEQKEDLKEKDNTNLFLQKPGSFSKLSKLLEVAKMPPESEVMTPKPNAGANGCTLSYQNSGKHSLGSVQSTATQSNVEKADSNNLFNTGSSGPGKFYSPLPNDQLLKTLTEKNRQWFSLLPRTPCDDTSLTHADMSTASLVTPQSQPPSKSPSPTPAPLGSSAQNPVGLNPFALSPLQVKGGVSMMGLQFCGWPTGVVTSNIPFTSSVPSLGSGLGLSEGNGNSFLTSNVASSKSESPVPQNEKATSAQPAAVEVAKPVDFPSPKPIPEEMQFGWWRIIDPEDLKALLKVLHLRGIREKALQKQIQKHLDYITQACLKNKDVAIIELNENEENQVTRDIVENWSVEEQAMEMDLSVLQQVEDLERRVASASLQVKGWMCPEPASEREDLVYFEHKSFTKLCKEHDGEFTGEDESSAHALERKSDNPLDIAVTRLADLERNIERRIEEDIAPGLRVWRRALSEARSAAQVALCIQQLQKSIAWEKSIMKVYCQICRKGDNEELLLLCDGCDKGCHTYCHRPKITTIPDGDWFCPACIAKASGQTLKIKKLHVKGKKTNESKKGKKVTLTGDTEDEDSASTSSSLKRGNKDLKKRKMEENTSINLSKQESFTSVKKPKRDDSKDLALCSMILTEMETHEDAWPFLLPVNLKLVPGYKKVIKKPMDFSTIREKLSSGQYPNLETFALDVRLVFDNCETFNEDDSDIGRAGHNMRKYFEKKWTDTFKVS
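Compounds, titrated to a top concentration of 110 uM, were incubated 30 min at room temperature with preformed BAZ2B/acetyl-K14 H3 peptide complex (50 nM each). Proximity signal was measured by AlphaScreen after 20 min with beads.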
HP1b binding inh: HP1-beta chromodomain-methylated histone interaction inhibition; AlphaScreen HP1-beta / biotin-H3K9me3 peptide binding; P83916; Potency, µM (highest dose often 114 µM), without a hit: at the highest dose activity change, negative = inhibition, actives largely listed as inhibitors; actives 0.56% (n = 390,000); note: nearly all actives have a fitted effect of over 70% in size
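AlphaScreen: HP1-beta (50 nM) preformed 30 min with biotin-H3(1-18)K9me3 peptide (50 nM) in PBS pH 7.4, 0.01% Tween-20. Compound added for 30 min at RT, then streptavidin donor/nickel chelate acceptor beads (10 ug/mL) for 30 min.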
JMJD2A Tudor inh: JMJD2A Tudor domain (human) inhibition; O75164; AlphaScreen JMJD2A-Tudor / H3K4me3 peptide binding; Potency, µM (series often up to 114 µM), inactives show at the top dose activity change, negative = inhibition, most hits filed as inhibitors; actives 4.4% (n = 390,000); AID 504339; note: % is set by controls: 0 for no effect and ±100 for the full control effect; nearly all actives have a fitted effect of over 50% in size
* = called active by the depositor; ? = inconclusive; . = no result given; ! = repeats disagree; [ ] = remark or other dose. Calls come from the whole dose curve; as a rule, active = well fitted curve in the direction sought with a large enough effect; inconclusive = small, poorly fitted or top-dose-only effect, or another doubt; inactive = no such curve, though single readings can be large; an effect the other way counts as inactive or inconclusive. Potency is the fitted concentration of half-maximal effect.

SMILES	VDR inh	PLK1 PBD block	L3MBTL1 inh	BAZ2B inh	HP1b binding inh	JMJD2A Tudor inh
N=C1/C(=C\c2coc3ccccc3c2=O)C(=O)N=C2SC(c3ccncc3)=NN12	28.2µM*	23.4%	.	?	?	56.2µM*
O=C(CCC(=O)c1ccc(F)cc1)Nc1ccccc1Cl	-14.8%	26.7µM*	10.4%	-1.0%	4.4%	-22.3%
C=CCSc1nc2[nH]ncc2c(=O)[nH]1	-15.5%	29.9µM*	-19.4%	-2.0%	8.4%	-33.0%
CC(C)CCN1NC2(CCCC(C)C2)NC1=S (stereo not drawn)	1.2%	0.8%	1.5%	-17.1%	34.4%	-5.0%
CCN(CC)S(=O)(=O)c1ccc(C(=O)OCC(=O)NCc2ccco2)cc1	5.3%	-8.7%	-22.4%	50.1µM*	-17.5%	?
CCOC(=O)CSC(=S)NC(=O)c1ccc(OC)cc1	?	2.99µM*	7.3%	-1.2%	24.3%	?
O=c1o[nH]c(-c2ccccc2)c1-c1ccccc1	2.3%	-11.4%	.	.	-4.7%	-29.8%
COc1cccc(-c2nn3c(-c4ccccn4)nnc3s2)c1	4.4%	-8.3%	?	58.9%	63.1%	79.4µM*
CC(C)(C)c1ccc(-c2nc3[nH]c(=O)cc(NC(=O)c4ccco4)n3n2)cc1	-7.5%	23.8µM*	.	-13.5%	25.9%	-15.9%
O=C(CN1Cc2ccccc2C1=O)Nc1cc(F)ccc1F	-5.7%	.	.	-0.1%	35.4%	-13.5%
COc1cccc(N2C(=O)CC(Nc3ccc(N4CCOCC4)cc3)C2=O)c1 (stereo not drawn)	-18.8%	-11.0%	-2.0%	-5.7%	-11.5%	?
N#Cc1c(-c2ccccc2)nc(SCC(=O)N2c3ccccc3Sc3ccccc32)[nH]c1=O	-11.1%	18.9µM*	-18.6%	?	-5.4%	-20.6%[11.4 µM]
COc1ccccc1C1CC(c2ccco2)=NN1S(C)(=O)=O (stereo not drawn)	?	?	-1.4%	-13.5%	-22.4%	50.1µM*
CC(C)CC(NS(=O)(=O)c1ccc2c(c1)oc(=O)n2C)C(=O)NCCc1ccc(Cl)cc1 (stereo not drawn)	6.0%	.	.	-20.9%	16.9%	-8.4%
O=S1(=O)N[C@H](Cc2ccccc2)COc2cc(N3CCSCC3)ccc21	.	-10.6%	.	.	.	.
O=C(Nc1ccc(F)cc1)c1ccc2c(c1)NC(=O)c1ccccc1S2	-7.2%	.	.	-1.4%	35.7%	-2.9%
COc1ccc(-n2cc(C(=O)N(CCN(C)C)Cc3ccccc3)c3ccccc3c2=O)cc1	-7.4%	.	.	-33.5%	29.4%	?
Cn1c(SCC(=O)NC(c2ccccc2)c2ccccc2)nnc1-c1cccs1	?	26.7µM*	.	-5.0%	-11.2%	50.1µM*
CCn1nc(NS(=O)(=O)c2ccc(NC(C)=O)cc2)c2cc3ccccc3nc21	?	23.8µM*	.	-27.1%	-1.9%	?
CN(Cc1ccccc1)C(=O)COC(=O)c1ccc[nH]c1=O	3.4%	-5.1%	9.5%	.	22.9%	22.4µM*
CCCC(=O)Oc1c(Sc2ccc(Cl)cc2)c(C)nn1-c1ccccc1	50.1µM*	.	.	3.3%	12.8%	-34.8%
Cc1ccc(NC(=O)CCCCCC2NC(=O)NC2C)cc1 (stereo not drawn)	-1.6%	-6.8%	.	0.794µM*	1.12µM*	0.355µM*
O=C(COc1ccccc1F)Nc1nnc(SCc2cc(=O)n3ccccc3n2)s1	14.8%	.	.	-0.6%	17.6%[57 µM]	-11.4%
COc1ccc(NC(=O)c2nnn(Cc3cccc(F)c3)c2N)c(OC)c1	-10.1%	-7.7%	.	11.1%	51.6%	-3.5%
CC(=O)Nc1ccccc1OCC(=O)NCC(F)(F)F	-14.2%	-13.0%	?	1.7%	20.9%	-15.0%
CC(/C=C1\SC(=S)N(NC(=O)c2ccncc2)C1=O)=C\c1ccccc1	?	-23.2%	-19.9%	?	-14.3%	?
CCCCn1c(N)c(N(CCOC)C(=O)c2cc(-c3ccco3)nc3ccccc23)c(=O)[nH]c1=O	-10.4%	-26.5%	?	50.1µM*	-37.8%	39.8µM*
CCCc1ccc(OCC(=O)Nc2sc3c(c2C(=O)OC)CCCCC3)cc1	?	.	.	-0.4%	-12.0%	-25.5%
